aSyn rescue = qHTS of alpha-syn Inhibitors | Yeast expressing alpha-synuclein, growth rescue, BacTiter-Glo, 24 h | Potency, µM (series often up to 46.1 µM), hits mostly activators | actives 0.14% (n = 370,000) | AID 652106, 2013; note: nearly all actives have a fitted effect of over 65% in size
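Galactose-induced alpha-syn yeast (OD600=0.02, raffinose-pregrown) + pinned cpd, 24 hr, 30 deg C; growth by BacTiter-Glo luminescence. Growth restoration scores as activation.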
Abeta rescue = qHTS for compounds that reverse cellular toxicity of Amyloid beta (A-beta) peptide in yeast: Primary Screen; yeast expressing A-beta42, growth rescue, OD600, 48 h; response scale: 0% DMSO, 100% iron-clioquinol control; Potency, µM (top dose mostly 46.1 µM), usual class: activators; actives 0.063% (n = 410,000); AID 1347071, 2019; note: nearly all actives have a fitted effect of over 55% in size
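Yeast growth medium received pinned compounds, then yeast cells expressing toxic A-beta were added; plates incubated at 30 C for 48 hr. Growth read as absorbance at 600 nm, normalized to DMSO and equimolar FeCl3 plus clioquinol controls.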
FUS yeast rescue = qHTS for Suppressors of FUS Proteinopathy: Primary screen using FUS-linked yeast assay; S. cerevisiae FUS-expressing, growth rescue, OD600, 24 h; Potency, µM (series often up to 76.6 µM), most hits filed as activators; actives 0.24% (n = 390,000); AID 1347120, 2019; note: nearly all actives have a fitted effect of over 55% in size
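Steps: raffinose overnight preculture; dilution to OD 0.005 in 2% galactose minimal medium; compound addition (concentration series); 24hr at 30C, 99% humidity; absorbance read at 600 nm.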
TDP43 rescue = qHTS of TDP-43 Inhibitors | TDP-43 expressing yeast growth rescue, BacTiter-Glo, 24 h | Potency, µM (top dose mostly 46.1 µM), usual class: activators | actives 1.8% (n = 410,000) | AID 652104, 2013; note: nearly all actives have a fitted effect of over 50% in size
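Growth rescue of TDP-43-toxic yeast measured as ATP luminescence (BacTiter-Glo). Cells grown to mid-log in raffinose, induced in galactose at OD600=0.02, exposed to compound 24 hr at 30 deg C.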
A number is an active result; 0 = inactive; ? = inconclusive; - = not tested or not shown; ! = not confirmed by another sample; [ ] = remark or other dose. Hits are enriched below; roughly 2.1% of the tested compounds scored in any of these assays. Calls come from the whole dose curve; as a rule, active = well fitted curve in the direction sought with a large enough effect; inconclusive = small, poorly fitted or top-dose-only effect, or another doubt; inactive = no such curve, though single readings can be large; an effect the other way counts as inactive or inconclusive.

SMILES | aSyn rescue | Abeta rescue | FUS yeast rescue | TDP43 rescue
CC(=O)c1nnn(-c2ccc(C)cc2Cl)c1C | - | 0 | 0 | ?
COc1ccccc1C(=O)Nc1ccc(Br)cc1C | 0 | 0 | 0 | 17.8µM
Cc1ccc(S(=O)(=O)N2[C@H](CC(=O)c3cccc4ccccc34)OC[C@@H]2C(C)C)cc1 | 0 | 0 | 0 | 0
Cc1cnc(NC(=O)CSc2nc3ccccc3s2)s1 | 0 | 0 | 0 | 14µM
CSc1ccccc1C(=O)NC1CCCN(c2ccc(C(F)(F)F)cn2)C1 (stereo unspecified) | 0 | 22µM | 0 | ?
CCOCCOC(=O)C(C)Oc1ccc(Oc2ncc(Cl)cc2Cl)cc1 (stereo unspecified) | 0 | 0 | - | 0
CCOc1ccccc1NC(=O)Nc1c(C)n(-c2ccccc2)c(=O)n1C | 0 | 0 | 0 | 0
CC(=O)Nc1cccc(-c2nc3ccccc3s2)c1 | 0 | 0 | 0 | 8.9µM
Cc1cc(NC(=O)c2ccccc2O)nc(C)n1 | 0 | 0 | 0 | 0
O=C1CC(Sc2ccc(Cl)cc2)C(=O)N1c1ccc2c(c1)OCCO2 (stereo unspecified) | 0 | 0 | 0 | 11.2µM
CC1CCCCN1S(=O)(=O)c1ccc(NC(=O)c2ccco2)cc1 (stereo unspecified) | 0 | 0 | 0 | ?
CC(=O)Nc1ccc(NCc2ccc(-c3ccccc3)cc2)cc1 | 0 | 0 | 0 | -
COc1ccc(CNC(=O)C2CCCN(Cc3nc(-c4cccc(C)c4)oc3C)C2)cc1 (stereo unspecified) | 0 | 0 | 0 | 0
COc1ccccc1OCC(=O)Nc1ccc(N2CCCCC2)cc1 | 0 | 0 | 0 | 0
COc1ccccc1/C=C1/C(=O)ON=C1C | 0 | 0 | 0 | 14.1µM
CCCNC(=S)Nc1cccc(C(F)(F)F)c1 | 0 | 0 | 0 | 0
Cc1c(Cl)cccc1NC(=S)NCCCN(C)C | 0 | 0 | 0 | 0
CCn1c(-c2csc3c2CCC(C)C3)n[nH]c1=S (stereo unspecified) | 0 | 0 | - | 11µM
CCCCCCOc1ccc(C(=O)O)cc1C#N | 0 | 0 | - | 22µM
O=C(CSc1ccc(-c2nc3ccccc3[nH]2)cn1)N1CCN(C(=O)c2ccco2)CC1 | 0 | 0 | 14µM | 0
CCn1nc(C(=O)Nc2ccccc2C)c(Cl)c1Cl | 0 | 0 | 0 | 0
CCN(Cc1ccccc1)C(=O)c1cc(-c2ccccc2)n[nH]1 | - | 0 | 0 | 18µM
CCOC(=O)[C@]12CCCC=C1N(Cc1ccc(OC)cc1)C(=O)[C@@H]2CC(=O)NCC12CC3CC(CC(C3)C1)C2 | - | - | 18µM | -
Cc1ccc(Cc2c(-c3ccccc3)nc3ccc(Br)cn23)cc1 | 0 | 0 | 0 | 22µM
COc1cccc(-c2nnc(SCc3cccnc3)o2)c1 | 0 | 0 | 0 | 13µM
SMILES | aSyn rescue | Abeta rescue | FUS yeast rescue | TDP43 rescue
COc1ccc(NC(=O)C2Cc3c(-c4ccc(Cl)cc4)ccnc3O2)cn1 (stereo unspecified) | 0 | 0 | 0 | 35µM
Cc1cc(C)c(NC(=O)C2CCCN2CCC(C)C)c(C)c1 (stereo unspecified) | 0 | 0 | 0 | 0
CC(C)(C)OC(=O)NCc1ccc(NC(=O)c2nc[nH]c2C(=O)NCCN(CCNC(=O)c2[nH]cnc2C(=O)Nc2ccc(CNC(=O)OC(C)(C)C)cc2)CCNC(=O)c2[nH]cnc2C(=O)Nc2ccc(CNC(=O)OC(C)(C)C)cc2)cc1 | 0 | 0 | 8.9µM | 0
NC(=O)COc1ccc(/C=C2\C(=O)ON=C2c2ccccc2)cc1 | 16µM | 0 | - | 22µM
Cc1ccc(N(CC(=O)N2CCN(c3ccc(F)cc3)CC2)S(=O)(=O)c2c(C)noc2C)cc1 | 0 | ? | 0 | 16µM!
COc1cccc(NC(=O)COC(=O)c2nc(Cl)ccc2Cl)c1 | 0 | 0 | 0 | 16µM
Cc1c(Cc2ccccc2)c(=O)oc2c(C)c(OC(C)C(=O)NCC3CCC(C(=O)O)CC3)ccc12 (stereo unspecified) | 0 | 0 | 0 | 0
CCCCSc1nc2sc3c(c2c(=O)[nH]1)CC(C)(CC)OC3 (stereo unspecified) | 0 | 0 | 0 | 0
Cc1ccc(N(CC(=O)N2CCN(c3cc(C)ccc3C)CC2)S(=O)(=O)c2c(C)nn(C)c2C)cc1 | - | 0 | ? | 35µM
CS(=O)(=O)c1ccc(-c2cccc(NC(=O)COc3ccc(Cl)cc3)c2)nn1 | 0 | 0 | 0 | 0
C[C@@H]1CC[C@]2(C(=O)O[C@@H]3O[C@H](CO)[C@@H](O)[C@H](O)[C@H]3O)CC[C@]3(C)C(=CCC4[C@@]5(C)C[C@@H](O)[C@H](O)[C@@](C)(C(=O)O[C@@H]6[C@H](O)C[C@@]7(C)C(CC[C@]8(C)C7CC=C7[C@H]9[C@](C(=O)O[C@@H]%10O[C@H](CO)[C@@H](O)[C@H](O)[C@H]%10O)(CC[C@@H](C)[C@@]9(C)O)CC[C@]78C)[C@@]6(CO)C(=O)O)C5CC[C@]43C)[C@@H]2[C@]1(C)O (stereo partly specified) | 0 | 0 | 12.6µM | 0
Oc1c(Br)cc(Br)cc1CNc1cnc2ccccc2c1 | 0 | 0 | 0 | 20µM
Cc1nc(NCCc2ccccc2)c2oc3ccccc3c2n1 | 0 | 0 | 0 | 11µM
N/C(=N\OC(=O)CCC1CCCCC1)c1cccc([N+](=O)[O-])c1 | 0 | 0 | 0 | 0
O=C(Nc1cccc(-c2nc3ncccc3o2)c1)c1ccccc1 | 0 | 0 | 0 | 16µM
NS(=O)(=O)c1cccc(NC(=O)CCSc2ccccc2Cl)c1 | 0 | 0 | - | 0
Cn1ccc2c(-c3cccc4ccccc34)cc3c(c21)C1CCC3O1 (stereo unspecified) | 0 | 0 | ? | 15.8µM
COc1ccc(S(=O)(=O)N(C)C[C@@H]2Oc3c(NC(=O)Nc4ccccc4)cccc3C(=O)N([C@@H](C)CO)C[C@H]2C)cc1 | - | - | 16µM | -
O=c1sc2ccccc2n1CCOc1ccccc1 | 0 | 0 | 0 | 11µM
COc1cc(NC(=O)C(c2ccccc2)c2ccccc2)c(C(=O)O)cc1OC | 0 | 0 | 0 | 22µM
COc1ccccc1NC(=O)c1c(C)nn(-c2ccccc2)c1Cl | 0 | 0 | 0 | 25µM
COc1cc(C(O)c2nc(-c3ccc(F)cc3OC)cs2)ccc1F (stereo unspecified) | ? | 0 | 0 | 25µM
CN1C(=O)c2ccc(NC(=O)c3ccc(Cl)cc3Cl)cc2C1=O | 0 | 0 | 0 | 0
COc1cc2c(cc1OC)CN(C(=O)c1ccco1)CC2 | 0 | 0 | ? | 0
Cc1[nH]n(C2=NCCS2)c(=O)c1N=Nc1ccccc1 | 0 | 0 | 0 | 0
COC(=O)C1CCCN1S(=O)(=O)c1ccc2ccccc2c1 (stereo unspecified) | 0 | 0 | 0 | 0
O=C(COC(=O)CCCN1C(=O)c2ccccc2C1=O)Nc1cc(Cl)cc(Cl)c1 | 0 | 0 | 0 | 0
Cc1ccc(Cl)cc1N1CCN(C(=O)c2ccc(C)c(-n3c(C)nc4cccnc43)c2)CC1 | - | 0 | 22µM | 0
NC(Cc1ccc(Cl)cc1)c1csc(NC(=O)NCCc2ccccc2)n1 (stereo unspecified) | 0 | 0 | 0 | 0

Assay outcomes: PubChem, National Center for Advancing Translational Sciences (NCATS)
